87 compounds from PubChem BioAssay AID720504 (National Center for Advancing Translational Sciences (NCATS), 2013) can be followed below.

Among all 360,000 compounds or so, about 10,000 (2.8%) were called active. Inconclusive results (about 4%) are left out. The call rests on the fitted dose curve; in most records, active means well fitted inhibition curve with a large enough effect; inconclusive means small, poorly fitted or top-dose-only effect; inactive means flat fitted curve, though single readings scatter. For the sample, actives were picked, then their nearest neighbours and some compounds at random.
On the % scale 0 is the no-effect control and ±100 the full control effect; potency means the concentration at half of the fitted maximal effect.

In this assay the target is Serine/threonine-protein kinase PLK1 (Homo sapiens) (UniProt P53350). The assay is described as follows: qHTS for Inhibitors of PLK1-PDB (polo-like kinase 1 - polo-box domain): Primary Screen. Further: nearly all actives have a fitted effect of over 65% in size. On max response, negative = inhibition: series mostly up to about 57 µM. The conditions noted are these: Plk1 PBD binding of FITC phosphopeptide, fluorescence polarization. A general note: qHTS replaces the single test concentration by a dilution series.
Serine/threonine-protein kinase PLK1 (Homo sapiens), sequence (P53350 whole entry, looked up, the tested form may be a part): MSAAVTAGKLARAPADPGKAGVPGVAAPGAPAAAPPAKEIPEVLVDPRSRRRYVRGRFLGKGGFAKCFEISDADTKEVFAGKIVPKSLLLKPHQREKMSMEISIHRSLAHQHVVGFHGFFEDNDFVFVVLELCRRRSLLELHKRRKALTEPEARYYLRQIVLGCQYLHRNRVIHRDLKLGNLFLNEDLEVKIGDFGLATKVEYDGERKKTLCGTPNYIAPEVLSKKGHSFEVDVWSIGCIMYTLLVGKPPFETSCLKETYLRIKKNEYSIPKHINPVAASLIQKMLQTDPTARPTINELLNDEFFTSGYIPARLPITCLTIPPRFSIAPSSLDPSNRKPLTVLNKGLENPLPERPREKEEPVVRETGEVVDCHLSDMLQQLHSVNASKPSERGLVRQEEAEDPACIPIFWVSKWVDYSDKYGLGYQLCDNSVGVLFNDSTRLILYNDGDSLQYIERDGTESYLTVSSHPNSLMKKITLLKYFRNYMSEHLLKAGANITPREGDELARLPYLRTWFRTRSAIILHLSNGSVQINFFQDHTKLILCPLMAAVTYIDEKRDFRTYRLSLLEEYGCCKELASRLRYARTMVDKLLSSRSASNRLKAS
In the case of `OC[C@@H]1CN(C2CCCC2)C[C@H](n2cnc3c(NC4CCC4)ncnc32)O1`, the max response, negative = inhibition was -3.48% (inactive).

Turning to `O=C(Nc1cccc2ccccc12)c1[nH]c(-c2ccccc2)c2c1C(=O)N(C1CC1)C2=O`, the max response, negative = inhibition was -21.7% (inactive).

In the case of `O=C(CNC(=O)c1ccccc1)Oc1ccc([N+](=O)[O-])cc1`, the Potency is 5.32 µM (active).

Take `Cc1sc2ncn(CC(=O)NCCN(C)C)c(=O)c2c1S(=O)(=O)N1CCC(C)CC1`: the max response, negative = inhibition is -12.5% (inactive).

Regarding `COc1ccc(NC(=O)N(C)C[C@H]2Oc3ncc(C#C[C@@H](C)O)cc3C(=O)N([C@H](C)CO)C[C@H]2C)cc1`, the max response, negative = inhibition was -0.325% (inactive).

With `Oc1c(Cl)cc(Cl)c(Cl)c1Cc1c(O)c(Cl)cc(Cl)c1Cl`, the Potency was 21.2 µM (active).

With `COc1ccc(NC(=O)C2=NNC(=O)CC2)cc1S(=O)(=O)N1CCCCC1`, the Potency was 16.8 µM (active).

As to `Nc1nc2cc(Cl)ccc2n1N`, the max response, negative = inhibition is -1.19% (inactive).

Regarding `CCCCCCNC(=O)O[C@H]1CN(C(=O)OC(C)C)N(C(=O)OC(C)C)[C@@H]2CN(S(=O)(=O)c3ccc(C)cc3)C[C@]12O`, the max response, negative = inhibition is -12.5% (inactive).

For `O=C(OCC(=O)N1CCCCCC1)c1cccc(Cl)c1Cl`, the max response, negative = inhibition is -1.69% (inactive).

For the compound `CC(C)N(C(=O)CN1CCN(S(=O)(=O)c2ccc(Br)s2)CC1)C(C)C`, the max response, negative = inhibition is 1% (inactive).

Take `CC(=O)N1CCN(C(=O)c2cc(-c3ccc(Cl)s3)nc3ccccc23)CC1`: the max response, negative = inhibition was 4.68% (inactive).

In the case of `CCC(C)C(CO)NC(=O)/C=C/[C@H]1O[C@@H](n2cnc3c(NC(=O)c4ccccc4)ncnc32)[C@H](O)[C@@H]1O` (some centres not stated), the max response, negative = inhibition is -12% (inactive).

On to `CC(C)(C)NC(=O)C(CCc1ccccc1)n1c(=O)c(-c2ccccc2)nc2ccccc21` (configuration not stated), for which the max response, negative = inhibition was -22.7% (inactive).

As for `CC(=O)N1c2ccccc2N(Cc2ccc([N+](=O)[O-])cc2)C(=O)C1(C)C`, the Potency was 29.9 µM (active).

As to `COc1ccc(OC)c(C(O)c2ncc(-c3cccc(C(F)(F)F)c3)[nH]2)c1` (configuration not stated), the max response, negative = inhibition was 6.6% (inactive).

Consider `O=C(/C=C/[C@H]1O[C@@H](n2ccc(=O)[nH]c2=O)[C@H](O)[C@@H]1O)NCc1ccccn1`, for which the max response, negative = inhibition is 0.76% (inactive).

Consider `CC1(Oc2ccc(Cl)cc2)CCN(Cc2csc3ccccc23)C1` (configuration not stated), for which the max response, negative = inhibition is -4.39% (inactive).

On to `O=C1[C@H]2[C@@H](c3ccc(C(F)(F)F)cc3)N[C@]3(CCCN(Cc4ccc(Br)cc4)C3=O)[C@H]2C(=O)N1Cc1ccccc1`, for which the max response, negative = inhibition was 8.62% (inactive).

In the case of `COc1cc(CCN=Cc2ccccc2O)c([N+](=O)[O-])cc1OC`, the max response, negative = inhibition was -15.3% (inactive).

As for `CN1OC[C@@H]2CN(C(=O)c3cccnc3)[C@H](c3ccc(N4CCCCC4)cc3)C[C@@H]21`, the max response, negative = inhibition is -6.62% (inactive).

In the case of `CCOC(=O)CSc1nccc(N(C)C)c1C#N`, the max response, negative = inhibition was -3.55% (inactive).

As for `N#CCCN1CCN(S(=O)(=O)c2ccc(S(=O)(=O)N3CCCC3)cc2)CC1`, the max response, negative = inhibition is -6.31% (inactive).

For the compound `COc1cccc(-c2cnc3c(NC(C)=O)cc(-c4cc(F)ccc4OC)cn23)c1`, the max response, negative = inhibition was -5.58% (inactive).

For the compound `COc1ccc(C(C)(NC(C)=O)c2nc(-c3ccc(S(C)(=O)=O)cc3)cs2)cc1` (configuration not stated), the max response, negative = inhibition was 0.405% (inactive).

With `O=C(Oc1ccc([N+](=O)[O-])cc1)c1ccc2ccccc2n1`, the max response, negative = inhibition is -21.6% (inactive).

As to `COc1cccc(C(O)c2ncc(-c3ccc4ccccc4c3)[nH]2)c1` (configuration not stated), the max response, negative = inhibition was 5.51% (inactive).

For the compound `O=C(COC(=O)c1ccc(O)cc1)Nc1nccs1`, the max response, negative = inhibition is -1.48% (inactive).

For `CC1(C(=O)NS(=O)(=O)c2ccccc2)CCN1C(=O)C1CCCCC1` (configuration not stated), the max response, negative = inhibition is -5.58% (inactive).

Regarding `COc1ccc(CNC(=O)CSc2n[nH]c(N)n2)cc1OC`, the max response, negative = inhibition is -18.3% (inactive).

`Cc1ccc(C(=O)NCC(=O)NCc2cc(=O)n(C)c(=O)n2C)cc1`: the Potency was 26.7 µM (active).

Regarding `Cc1c(NC(=O)CSc2nnnn2-c2ccc(C(=O)O)cc2)c(=O)n(-c2ccccc2)n1C`, the max response, negative = inhibition was -21.9% (inactive).

Take `O=c1ccc2c(-c3ccccc3S(=O)(=O)O)c3ccc(O)c(O)c3oc-2c1O`: the Potency is 7.52 µM (active).

For `O=C(NCc1cccnc1)c1cc(C2CCCN(C(=O)C3CCCCC3)C2)on1` (configuration not stated), the max response, negative = inhibition was 0.902% (inactive).

Turning to `O=C(NCc1ccccc1)C1CNCC(C(=O)NCc2ccccc2)C1` (configuration not stated), the max response, negative = inhibition was 1.25% (inactive).

As to `NS(=O)(=O)c1ccc(NC(=S)N2CCCC2)cc1`, the max response, negative = inhibition is -13.8% (inactive).

On to `CCC(CC)c1nnc(NC(=O)C2=COCCO2)s1`, for which the max response, negative = inhibition is -0.0349% (inactive).

Take `CC(C)C1Cc2[nH][nH]c(=O)c2C(c2ccc(Cl)cc2)O1` (configuration not stated): the max response, negative = inhibition is -26.3% (inactive).

On to `O=C(CC(CC(=O)c1ccccc1)c1ccco1)c1ccccc1`, for which the max response, negative = inhibition is 13.6% (inactive).

Turning to `CCCCC1(C(=O)OCC)NC(c2ccc(O)cc2)C2C(=O)N(c3ccccc3)C(=O)C21` (configuration not stated), the Potency was 11.9 µM (active).

Consider `O=C(Oc1ccc(Br)cc1C(=S)N1CCOCC1)c1cccc([N+](=O)[O-])c1`, for which the Potency is 11.9 µM (active).

With `CCNC(=O)C1(C)CCN(C(=O)c2ccccc2)C1` (configuration not stated), the max response, negative = inhibition is -1.07% (inactive).

On to `CCOc1ccc(CCN2C(=O)C(=O)N([C@@H](CC(C)C)CN3CCC[C@H]3CN3C(=O)C(=O)NC[C@@H]3Cc3ccccc3)C[C@@H]2CC(C)C)cc1`, for which the max response, negative = inhibition is -0.137% (inactive).

In the case of `CCOC(=O)c1c(NC(=O)C2CC=CCC2C(=O)O)sc(C)c1CC` (configuration not stated), the Potency was 26.7 µM (active).

For the compound `Cc1cc(C)c2cc(C#N)c(N3CCNCC3)nc2c1`, the max response, negative = inhibition was -8.16% (inactive).

In the case of `CN(CC(=O)Nc1ccc(F)cc1)C(=O)c1ccc(-c2ccc(Cl)cc2)o1`, the max response, negative = inhibition was -3.69% (inactive).

On to `Cc1cc(C)nc(SCc2nnc(SCC(=O)Nc3ncc(C)s3)n2Cc2ccco2)n1`, for which the max response, negative = inhibition was -1.22% (inactive).

`CSc1ccc(CN2CCC2(C)C(=O)Nc2ccc(C)c(O)c2)cc1` (configuration not stated): the max response, negative = inhibition was 4.93% (inactive).

Consider `CN(Cc1ccccc1)C(=O)CCC1CCN(C(=O)c2ccco2)CC1`, for which the max response, negative = inhibition was -7.2% (inactive).

Turning to `Cc1ccc(C=O)c([B-](F)(F)F)c1`, the max response, negative = inhibition is -2.89% (inactive).

As to `CCN(C(=O)COC(=O)c1sccc1C)c1c(N)n(Cc2ccccc2)c(=O)[nH]c1=O`, the max response, negative = inhibition is -3.78% (inactive).

`CC1CCCCC1NC(=O)COc1ccc(C#N)cc1` (configuration not stated): the max response, negative = inhibition was -1.85% (inactive).

Regarding `CN(C)c1nc(NN)nc(Nc2ccc(F)cc2)n1`, the max response, negative = inhibition was 4.54% (inactive).

`COc1ccc(-c2cc(NC=O)c3ncc(-c4cccc(C(=O)N(C)C)c4)n3c2)c(OC)c1`: the max response, negative = inhibition is -16.4% (inactive).

With `CSc1ccc(CN2CCC2(C)C(=O)NCc2ccccc2Br)cc1` (configuration not stated), the max response, negative = inhibition is 2.74% (inactive).

`CCOc1ccc(C2/C(=C(/O)c3ccc4c(c3)CC(C)O4)C(=O)C(=O)N2CCCn2ccnc2)cc1` (configuration not stated): the max response, negative = inhibition is -16.9% (inactive).

Take `CC(C)(C)c1cc(CN2CCN(CCC#N)CC2)cc(C(C)(C)C)c1O`: the Potency is 8.44 µM (active).

On to `Fc1ccc(/C=N/n2c(COc3ccccc3)n[nH]c2=S)cc1`, for which the Potency is 23.8 µM (active).

Take `COc1cc(-c2n[nH]c(=S)n2Cc2ccccc2)cc(OC)c1OC`: the max response, negative = inhibition was -6.45% (inactive).

In the case of `COc1ccc(C(C[N+](=O)[O-])n2nc(C)cc2C)cc1` (configuration not stated), the Potency was 26.7 µM (active).

As for `CCCCCCN1C[C@H](O)[C@@H](n2cc(C3CC3)nn2)C[C@@H]1c1ccc(Cl)cc1`, the max response, negative = inhibition was -0.475% (inactive).

Take `CCOC(=O)c1ccc(Nc2cc3ccccc3c(=O)[nH]2)cc1`: the max response, negative = inhibition was -11.1% (inactive).

For the compound `O=C(Nc1ccccc1)c1cc2ccccc2[nH]1`, the max response, negative = inhibition is 0% (inactive).

In the case of `CCN1CCCC1CNC(=O)c1ccc2c(c1)NC(=O)/C(=C\c1ccccc1F)S2` (configuration not stated), the max response, negative = inhibition is 0.0941% (inactive).

With `NC(=O)C1(Nc2ccccc2Cl)CCCC1`, the max response, negative = inhibition is -11.6% (inactive).

On to `CCOC(=O)c1c(NC(=O)CSc2cn(CC)c3ccccc23)sc2c1CCC2`, for which the max response, negative = inhibition was -5.08% (inactive).

For `CCOc1ccccc1NC(=S)C(=C([O-])c1ccc2c(c1)OCCO2)[n+]1ccc(CC)cc1`, the Potency was 26.7 µM (active).

Consider `C[C@H](CO)N1C[C@H](C)[C@@H](CN(C)C(=O)c2cnccn2)Oc2ncc(Br)cc2C1=O`, for which the max response, negative = inhibition is -5.95% (inactive).

For `Cc1nc(C(F)(F)F)ccc1C(=O)N1CCC1(C)C(=O)NS(=O)(=O)c1ccccc1` (configuration not stated), the max response, negative = inhibition was -4.71% (inactive).

With `CC(C)(C)c1ccc(C(=O)CSc2ncn[nH]2)cc1`, the Potency was 20 µM (active).

For the compound `CCOC(=O)c1cc2cc(OC)ccc2n1C1CCN(C)CC1`, the max response, negative = inhibition is -4.75% (inactive).

Take `CC1(Cc2cccc(C#N)c2)C(=O)Nc2ccc(-c3cccc(C(F)(F)F)c3)cc21` (configuration not stated): the max response, negative = inhibition is -6.86% (inactive).

As to `COc1ccc(-c2ccc(CN3C(CC(C)C)C(=O)N(Cc4cn(CC5CCCCC5)nn4)CCS3(=O)=O)cc2)cc1` (configuration not stated), the max response, negative = inhibition is -10.4% (inactive).

In the case of `CCc1ccc(N(CC(=O)NCc2cccnc2)S(=O)(=O)c2ccccc2)cc1`, the max response, negative = inhibition is -2.42% (inactive).

For `CN(C)/C=C1/Nc2ccccc2C1=O`, the Potency was 26.7 µM (active).

Regarding `CC(=O)Nc1cnc(-c2ccc(O)cc2C)cn1`, the max response, negative = inhibition is -2.97% (inactive).

As to `OCCN1CCN(c2ncnc3c2ncn3[C@H]2CN(Cc3ccco3)C[C@@H](CO)O2)CC1`, the max response, negative = inhibition is -11.1% (inactive).

As for `Cc1ccc(C)c(S(=O)(=O)N2CC(=O)Nc3ccccc32)c1`, the Potency was 23.8 µM (active).

`O=C(NCc1ccc(F)cc1F)[C@@H]1CCCN1C(=O)[C@@H]1CCCN1C(=O)c1cccc(Cl)c1`: the max response, negative = inhibition was -3.81% (inactive).

Consider `COC(=O)C[C@H]1C[C@@H]2c3cc(NC(=O)Nc4ccccc4)ccc3O[C@@H]2[C@@H](CO)O1`, for which the max response, negative = inhibition was 0.628% (inactive).

Regarding `Cc1ccc(S(=O)(=O)/N=C(/Nc2ccc3[nH]c(=O)[nH]c3c2)c2ccccc2)cc1`, the max response, negative = inhibition is -15.4% (inactive).

Consider `CC(C)c1ccc(-c2nn[nH]n2)cc1`, for which the max response, negative = inhibition is -8.56% (inactive).

Consider `Cc1ccc(S(=O)(=O)N2CCN(S(=O)(=O)N3CCOCC3)CC2)cc1`, for which the max response, negative = inhibition was -4.72% (inactive).

For `Cc1ccc(Cl)c(OCC(=O)N2CCc3ccccc3C2)c1`, the max response, negative = inhibition was -3.49% (inactive).

For the compound `Nc1[nH]c(C(=O)c2ccccc2)c(-c2ccncc2)c1C(=O)NCc1cccc2ccccc12`, the max response, negative = inhibition was -5.24% (inactive).

As to `COc1ccc(NC(=O)CN2C(=O)NC(C)(c3ccccc3)C2=O)cn1` (configuration not stated), the max response, negative = inhibition was 2.84% (inactive).

For `Cc1c(C)c2cc3c4c(oc3c(C)c2oc1=O)CCCC4`, the max response, negative = inhibition was -0.836% (inactive).
